# Test results from the supplement of paper PMC12067926.
# A number with no mark means an inactive call.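 How the source made its calls: active = growth AUC significantly below the DMSO wells by Dunnett test; inactive = the rest.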
# Compound: O=C(Oc1ccccc1)n1c(C(F)(F)F)nc2cc(Cl)c(Cl)cc21
# Assay: relative growth (AUC of 72 h growth curve relative to DMSO control, dAUC) (ratio); higher = more growth (less inhibition), active = hit call of the paper
# Conditions: 20 µM
# Method: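 Environmental bacterial isolates (Iceland stream sediment and Silwood Park soil) and whole stream-sediment communities were grown in LB from a 1:100 dilution with each pesticide at 20 µM (1% DMSO). A600 was read hourly for 72 h and the area under a spline-fitted growth curve (AUC) was computed. dAUC is the mean AUC of 3 biological replicates divided by the mean AUC of the DMSO controls. Significance was tested by Dunnett's test against the DMSO control.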
row,Target,relative growth
1,Prolinoborus 1 (Prolinoborus fasciculus),0.283 (active)
2,Carnobacterium 1 (Carnobacterium gallinarum),0.0839 (active)
3,Community 8,0.787
4,Arthrobacter 2 (Arthrobacter humicola),0.00975 (active)
5,Aeromonas 1 (Aeromonas sp. AE235),0.32 (active)
6,Arthrobacter 1 (Arthrobacter humicola),0.211 (active)
7,Community 6,0.563 (active)
8,Rhizobium 1 (Rhizobium herbae),0.0292 (active)
9,Serratia 1 (Serratia sp. 2015-2462-01),0.366 (active)
10,Paenibacillus 1 (Paenibacillus castaneae),0.00512 (active)
11,Pseudomonas 4 (Pseudomonas peli),0.336 (active)
12,Bacillus 1 (Bacillus foraminis),0.747
13,Hymenobacter 1 (Hymenobacter glaciei),0.165 (active)
14,Community 4,0.809
15,Pseudomonas 3 (Pseudomonas mandelii),0.765 (active)
16,Microbacterium 1 (Microbacterium arborescens),0.785 (active)

row,Target,relative growth
1,Arthrobacter 3 (Arthrobacter sp.),0.0715 (active)
2,Pseudomonas 2 (Pseudomonas vancouverensis),0.735 (active)
3,Pseudomonas 1 (Pseudomonas baetica),0.741
4,Sphingomonas 2 (Sphingomonas sp.),0.0208 (active)
5,Flavobacterium 2 (Flavobacterium succinicans),0.0416 (active)
6,Community 10,0.772
7,Aeromonas 3 (Aeromonas popoffii),0.337 (active)
8,Pseudomonas 6 (Pseudomonas sp.),0.777
9,Pseudomonas 5 (Pseudomonas baetica),0.765 (active)
10,Community 9,0.363 (active)
11,Community 7,1.01
12,Oryzobacter 1 (Oryzobacter terrae),0.00822 (active)
13,Argrobacterium 1 (Agrobacterium sp.),0.752 (active)
14,Aeromonas 2 (Aeromonas sobria),0.0369 (active)
15,Neobacillus 1 (Neobacillus soli),0.826
16,Flavobacterium 1 (Flavobacterium glaciei),0.0789 (active)
